Reference: PubChem BioAssay AID1159580 (chemical genetic matrix, 2015)
Several values for one entry are separate records, joined by “and”; a condition that tells them apart may be missing. Equal entries are not always repeated. Hit rate of the full screen: of about 5,500 compounds, about 2,000 (36%) were called active. Another 18% or so got no clear call; they are omitted. Some of the results follow. Unmarked numbers belong to inactive results. Rule as the data show it: active = normalized growth mostly below about 0.91 (no sharp cut-off); inconclusive = no clear call, values can overlap the other calls; inactive = mostly above about 0.92.

Experiment: chemical genetic growth profiling, strain panel (AID 1159580);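 also: tested at 20 µM; growth read once vehicle control cultures reached saturation at 30 °C; 1 = growth at the plate median or of vehicle wells; lower values mean less growth of the strain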
Details: S. cerevisiae deletion strains, growth OD

For `C[n+]1cc2c3c(ccc2c2ccc4cc5c(cc4c21)OCO5)OCO3`, the normalized growth (locus YJR043C, strain POL32, active compounds read low) was 0.0783 (active), the normalized growth (locus YJR066W, strain TOR1, active compounds read low) was 0.931 and the normalized growth (locus YJR075W, strain HOC1, active compounds read low) was 0.0715 (active) and 0.0688 (active). The normalized growth (locus YKL009W, strain mrt4, active compounds read low) was 0.922, the normalized growth (locus YKL068W, active compounds read low) was 0.964 and the normalized growth (locus YKL085W, strain MDH1 (second series), active compounds read low) was 0.921 (active). For the same compound, the normalized growth (locus YKL085W, strain MDH1, active compounds read low) was 0.921 (active), the normalized growth (locus YKL160W, strain elf1, active compounds read low) was 0.548 (active) and the normalized growth (locus YKL190W, strain CNB1, active compounds read low) was 0.0545 (active). For the same compound, the normalized growth (locus YKR001C, strain vps1, active compounds read low) was 0.0723 (active), the normalized growth (locus YKR026C, strain gcn3, active compounds read low) was 0.843 (active) and the normalized growth (locus YKR091W, strain srl3, active compounds read low) was 0.914 (active). The normalized growth (locus YLL001W, strain dnm1, active compounds read low) was 0.639 (active), the normalized growth (locus YLL026W, active compounds read low) was 0.549 (active) and the normalized growth (locus YLL041C, strain sdh2, active compounds read low) was 0.778 (active). The normalized growth (locus YLR027C, strain aat2, active compounds read low) was 0.379 (active), the normalized growth (locus YLR039C, strain RIC1, active compounds read low) was 0.101 (active) and the normalized growth (locus YLR058C, strain SHM2, active compounds read low) was 0.0596 (active). For the same compound, the normalized growth (locus YLR102C, strain apc9, active compounds read low) was 0.0679 (active), the normalized growth (locus YLR113W, strain HOG1, active compounds read low) was 0.951 and the normalized growth (locus YLR221C, strain rsa3, active compounds read low) was 0.562 (active). The normalized growth (locus YLR258W, strain gsy2, active compounds read low) was 0.502 (active), the normalized growth (locus YLR262C, strain YPT6 (second series), active compounds read low) was 0.827 (active) and the normalized growth (locus YLR262C, strain YPT6, active compounds read low) was 0.123 (active). For the same compound, the normalized growth (locus YLR268W, strain sec22, active compounds read low) was 0.0776 (active), the normalized growth (locus YLR320W, strain mms22, active compounds read low) was 0.375 (active) and the normalized growth (locus YLR330W, strain CHS5, active compounds read low) was 0.0586 (active). For the same compound, the normalized growth (locus YLR342W, strain FKS1 (second series), active compounds read low) was 0.0743 (active), the normalized growth (locus YLR342W, strain FKS1, active compounds read low) was 0.349 (active) and the normalized growth (locus YLR357W, strain rsc2, active compounds read low) was 0.844 (active). For the same compound, the normalized growth (locus YLR370C, strain arc18, active compounds read low) was 0.762 (active), the normalized growth (locus YLR371W, strain rom2, active compounds read low) was 0.0708 (active) and the normalized growth (locus YLR384C, strain iki3, active compounds read low) was 0.97. The normalized growth (locus YLR418C, strain cdc73, active compounds read low) was 0.107 (active), the normalized growth (locus YML016C, strain PPZ1, active compounds read low) was 0.0598 (active) and the normalized growth (locus YML032C, strain rad52, active compounds read low) was 0.0764 (active). The normalized growth (locus YML120C, strain ndi1, active compounds read low) was 0.582 (active), the normalized growth (locus YML124C, strain tub3, active compounds read low) was 0.0684 (active) and the normalized growth (locus YMR058W, strain fet3, active compounds read low) was 0.592 (active). For the same compound, the normalized growth (locus YMR078C, strain ctf18, active compounds read low) was 0.0819 (active), the normalized growth (locus YMR125W, strain sto1, active compounds read low) was 0.462 (active) and the normalized growth (locus YMR129W, active compounds read low) was 0.779 (active). For the same compound, the normalized growth (locus YMR205C, strain PFK2, active compounds read low) was 0.273 (active), the normalized growth (locus YMR223W, strain ubp8, active compounds read low) was 0.077 (active) and the normalized growth (locus YMR231W, strain pep5, active compounds read low) was 0.991. The normalized growth (locus YMR307W, strain GAS1, active compounds read low) was 0.145 (active) and 0.0622 (active), the normalized growth (locus YNL067W, strain RPL9B, active compounds read low) was 0.0573 (active) and the normalized growth (locus YNL071W, strain lat1, active compounds read low) was 0.0942 (active). The normalized growth (locus YNL175C, strain NOP13, active compounds read low) was 0.0763 (active), the normalized growth (locus YNL183C, strain NPR1, active compounds read low) was 0.923 and the normalized growth (locus YNL197C, strain WHI3, active compounds read low) was 0.0898 (active). For the same compound, the normalized growth (locus YNL209W, strain ssb2, active compounds read low) was 0.623 (active), the normalized growth (locus YNL224C, strain SQS1, active compounds read low) was 0.0906 (active) and the normalized growth (locus YNL233W, strain BNI4, active compounds read low) was 0.0657 (active). The normalized growth (locus YNL248C, strain rpa49, active compounds read low) was 0.688 (active), the normalized growth (locus YNL250W, strain rad50, active compounds read low) was 0.839 (active) and the normalized growth (locus YNL271C, strain bni1, active compounds read low) was 0.92. For the same compound, the normalized growth (locus YNL298W, strain CLA4, active compounds read low) was 0.951, the normalized growth (locus YNL307C, strain MCK1, active compounds read low) was 0.0755 (active) and the normalized growth (locus YNL322C, strain KRE1 (second series), active compounds read low) was 1. The normalized growth (locus YNL322C, strain KRE1, active compounds read low) was 0.0622 (active), the normalized growth (locus YNR049C, strain mso1, active compounds read low) was 0.964 and the normalized growth (locus YNR052C, strain pop2, active compounds read low) was 0.085 (active). The normalized growth (locus YOL006C, strain TOP1, active compounds read low) was 0.135 (active), the normalized growth (locus YOL012C, strain htz1) was 0.232 and the normalized growth (locus YOL147C, strain pex11, active compounds read low) was 0.0667 (active). The normalized growth (locus YOR001W, strain rrp6, active compounds read low) was 0.823 (active), the normalized growth (locus YOR061W, strain CKA2, active compounds read low) was 0.0586 (active) and the normalized growth (locus YOR069W, strain VPS5, active compounds read low) was 0.0593 (active). The normalized growth (locus YOR070C, strain gyp1, active compounds read low) was 0.413 (active), the normalized growth (locus YOR080W, strain dia2, active compounds read low) was 0.825 (active) and the normalized growth (locus YOR083W, strain WHI5 (second series), active compounds read low) was 0.0851 (active). For the same compound, the normalized growth (locus YOR083W, strain WHI5, active compounds read low) was 0.475 (active), the normalized growth (locus YOR106W, strain vam3, active compounds read low) was 0.315 (active) and the normalized growth (locus YOR136W, strain idh2, active compounds read low) was 0.0832 (active). For the same compound, the normalized growth (locus YOR144C, strain elg1, active compounds read low) was 0.0651 (active), the normalized growth (locus YOR184W, strain ser1, active compounds read low) was 0.0766 (active) and the normalized growth (locus YOR231W, strain MKK1, active compounds read low) was 0.96. The normalized growth (locus YOR265W, strain rbl2, active compounds read low) was 0.5 (active), the normalized growth (locus YOR270C, strain vph1, active compounds read low) was 0.38 (active) and the normalized growth (locus YOR290C, strain snf2, active compounds read low) was 0.412 (active). For the same compound, the normalized growth (locus YOR316C, strain cot1, active compounds read low) was 0.0661 (active), the normalized growth (locus YPL051W, strain arl3, active compounds read low) was 0.512 (active) and the normalized growth (locus YPL055C, strain LGE1, active compounds read low) was 0.0742 (active) and 0.092 (active). For the same compound, the normalized growth (locus YPL078C, strain atp4, active compounds read low) was 0.538 (active), the normalized growth (locus YPL106C, strain sse1, active compounds read low) was 0.741 (active) and the normalized growth (locus YPL240C, strain hsp82, active compounds read low) was 0.58 (active). For the same compound, the normalized growth (locus YPL256C, strain CLN2, active compounds read low) was 0.969, the normalized growth (locus YPR119W, strain clb2, active compounds read low) was 0.07 (active) and the normalized growth (locus YPR141C, strain kar3, active compounds read low) was 0.971. For the same compound, the normalized growth (locus YPR163C, strain tif3, active compounds read low) was 0.0761 (active), the normalized growth (locus YPR167C, strain met16, active compounds read low) was 0.0704 (active) and the normalized growth (strain wtn01, active compounds read low) was 0.067 (active).
